Test results published in PubChem BioAssay (NCATS).
Results filed as inconclusive are left out. Where a call stands in place of a potency, no number is given. The source made the active and inactive calls. The call rests on the fitted dose curve; in most records, active means well fitted curve in the direction sought with a large enough effect; inconclusive means small, poorly fitted or top-dose-only effect, or another doubt; inactive means no such curve, though single readings can be large; an effect the other way counts as inactive or inconclusive.

What was measured:
[1] = P-glycoprotein substrates identified in KB-3-1 adenocarcinoma cell line, qHTS therapeutic library screen (AID 1346986); further: nearly all actives have a fitted effect of over 60% in size
Outline: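 72 h cell-killing screen, 500 cells/well, CellTiter-Glo luminescence. Paired lines KB-3-1/KB-8-5-11; P-gp dependence checked by tariquidar co-treatment and HEK-293 MDR-19 versus empty-vector cells.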

[2] = P-glycoprotein substrates identified in KB-8-5-11 adenocarcinoma cell line, qHTS therapeutic library screen (AID 1346987); further: nearly all actives have a fitted effect of over 65% in size
Outline: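 Luminescence from CellTiter-Glo, read 5 min after addition, quantified survival of KB-8-5-11 (P-gp-overexpressing) cells exposed to compounds for 72 h. AC50 was derived from concentration-response curves.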

Row | SMILES | Potency [1] | Potency [2] | outcome [1] | outcome [2]
1 | C[C@@H](c1ccccc1)N(C(N)=NC#N)c1cccc2ncccc12 | inactive | inactive | – | –
2 | C=C[C@H]1[C@H](O[C@@H]2O[C@H](CO)[C@@H](O)[C@H](O)[C@H]2O)OC=C(C(=O)OC)[C@H]1CC=O | inactive | inactive | – | –
3 | COC(=O)C1=CO[C@@H](O[C@@H]2O[C@H](CO)[C@@H](O)[C@H](O)[C@H]2O)[C@H]2[C@@H]1[C@H](O)C[C@]2(C)O | inactive | inactive | – | –
4 | CCN1CCN(C(=O)N[C@@H](C(=O)N[C@@H]2C(=O)N3[C@@H]2SC(C)(C)[C@@H]3C(=O)O)c2ccccc2)C(=O)C1=O | inactive | inactive | – | –
5 | Cc1cc(C(=O)N2Cc3cnn(C)c3Nc3ccccc32)ccc1CNC(=O)N1CCN(Cc2cc(O)cc(O)c2)CC1 | inactive | inactive | – | –
6 | CC(C)NC(=O)c1ccc(C#Cc2ccncc2)cn1 | inactive | inactive | – | –
7 | C=C1CC[C@@]2(OC1)O[C@H]1CC3[C@@H]4CC=C5C[C@@H](O)C[C@@H](O[C@@H]6OC[C@H](O)[C@H](O)[C@H]6O[C@@H]6O[C@@H](C)[C@H](O)[C@@H](O)[C@H]6O)[C@]5(C)C4CC[C@]3(C)[C@H]1[C@@H]2C (stereo partly drawn) | inactive | inactive | – | –
8 | C/C=C/C=C/[C@@H]1O[C@](O)([C@H](CC)C(=O)NC/C=C/C=C(\C)[C@@H](OC)[C@@H](C)[C@@H]2O[C@H](/C=C/C=C/C=C(\C)C(=O)c3c(O)ccn(C)c3=O)[C@H](O)[C@@H]2O)[C@H](O)[C@H](O)C1(C)C | – | – | inactive [at 9.29 µM] | inactive [at 9.29 µM]
9 | COC(=O)c1ccc(OC)cc1O[C@@H]1O[C@H](CO[C@@H]2OC[C@@H](O)[C@H](O)[C@H]2O)[C@@H](O)[C@H](O)[C@H]1O | inactive | inactive | – | –
